According to the supplement of paper PMC6555819:

Tests used:
Assay in all cases: PBM binding z-score (relative to random genomic background probes); higher = stronger binding; sequences stand for … in GC…GCGATTGACAGCGTAGAATGAAGG
[1] = test system: PPARg:RXRa DBDmut IVT, anti-RXR (DBD mutation: RXRa K156A/R161A, NR concentration 270 nM, RXRa partner concentration 90 nM)
Summary of the method: (§1)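 Ligand-free nuclear receptor dimers were bound for 1 h to custom Agilent 4×180K protein-binding microarrays. Detection used antibodies against each partner (one per run). Binding z-scores rest on regression-normalized fluorescence, with random background probes as the reference.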

[2] = test system: PPARg:RXRa IVT, anti-PPARg (NR concentration 270 nM, RXRa partner concentration 90 nM)
Summary of the method: as §1

[3] = test system: PPARg DBDmut:RXRa IVT, anti-PPARg (DBD mutation: PPARg1 K132A/R137A, NR concentration 270 nM, RXRa partner concentration 90 nM)
Summary of the method: as §1

[4] = test system: PPARg DBDmut IVT, anti-PPARg (DBD mutation: PPARg1 K132A/R137A, NR concentration 270 nM)
Summary of the method: as §1

[5] = test system: PPARg homodimer (NR concentration 180 nM)
Summary of the method: as §1

[6] = test system: PXR homodimer (NR concentration 270 nM)
Summary of the method: as §1

[7] = test system: RARa:RXR (NR concentration 270 nM, RXRa partner concentration 90 nM)
Summary of the method: as §1

[8] = test system: RARa homodimer (NR concentration 270 nM)
Summary of the method: as §1

[9] = test system: RARb:RXRa (NR concentration 270 nM, RXRa partner concentration 90 nM)
Summary of the method: as §1

[10] = test system: RARb homodimer (NR concentration 270 nM)
Summary of the method: as §1

[11] = test system: RARg:RXRa (NR concentration 270 nM, RXRa partner concentration 90 nM)
Summary of the method: as §1

[12] = test system: RARg homodimer (NR concentration 270 nM)
Summary of the method: as §1

[13] = test system: RXRa DBDmut IVT, anti-RXR (DBD mutation: RXRa K156A/R161A, NR concentration 90 nM)
Summary of the method: as §1

[14] = test system: RXRa homodimer (NR concentration 180 nM)
Summary of the method: as §1

[15] = test system: THRa:RXRa (NR concentration 90 nM, RXRa partner concentration 90 nM)
Summary of the method: as §1

[16] = test system: THRa homodimer (NR concentration 90 nM)
Summary of the method: as §1

[17] = test system: VDR homodimer (NR concentration 270 nM)
Summary of the method: as §1

[18] = test system: PXR:RXRa (NR concentration 270 nM, RXRa partner concentration 90 nM)
Summary of the method: as §1

[19] = test system: VDR:RXRa (NR concentration 270 nM, RXRa partner concentration 90 nM)
Summary of the method: as §1

| Sequence | PBM binding z-score [1] | PBM binding z-score [2] | PBM binding z-score [3] | PBM binding z-score [4] | PBM binding z-score [5] | PBM binding z-score [6] | PBM binding z-score [7] | PBM binding z-score [8] | PBM binding z-score [9] | PBM binding z-score [10] | PBM binding z-score [11] | PBM binding z-score [12] | PBM binding z-score [13] | PBM binding z-score [14] | PBM binding z-score [15] | PBM binding z-score [16] | PBM binding z-score [17] | PBM binding z-score [18] | PBM binding z-score [19] |
| --- | --- | --- | --- | --- | --- | --- | --- | --- | --- | --- | --- | --- | --- | --- | --- | --- | --- | --- | --- |
| CCTAGTTGGTCAAGGTAACACACGCTATAGGTAC | 1.65 | 1.92 | 0.633 | 0.573 | 1.25 | 0.51 | 0.946 | 1.13 | 1.26 | 1.22 | 0.88 | 1.36 | 0.599 | 0.724 | 1.85 | 1.57 | 0.864 | – | – |
| CAAGCTAGGTCAAAGGTCAAAGTCGAGCCAACCA | 5.45 | 6.94 | 1.27 | -0.285 | 5.21 | 1.5 | 9.03 | 2.23 | 6.05 | 5.17 | 9.17 | 8.1 | 3.05 | 10.6 | 4.96 | 1.45 | 3.39 | – | – |
| GCTTCCGGGTCAAAGGTTATAGCATGAATAGAAT | 6.02 | 6.82 | 2.92 | 1.77 | 4.67 | 0.927 | 8.48 | 0.795 | 4.45 | 2.99 | 6.81 | 4.53 | 2.8 | 9.29 | 4.61 | 1.46 | 2.25 | – | – |
| CGTCCAAGGTCAGAGAGGTCACTGAATGCCGAGT | 3.27 | 4.05 | 0.000167 | 0.0701 | 3.8 | 13.1 | 6.81 | 1.13 | 5.37 | 5.89 | 7.04 | 7.93 | 3.39 | 6.93 | 4.71 | 3.53 | 6.07 | – | – |
| CCTACTGGGCCAAAGGTCTTTGATTCCAATGCTC | 5.05 | 5.18 | 0.12 | -0.165 | 0.366 | -0.504 | 0.354 | -0.497 | 0.448 | 0.557 | 0.154 | 0.0453 | -0.198 | 0.321 | 0.0869 | -0.594 | -0.573 | – | – |
| GGAACGGGGGCAAGTTGATAGCAGAGTTTGATGG | 4.41 | 5.53 | 10.8 | 12.6 | 2.77 | 2.97 | 2.7 | 2.02 | 3.54 | 2.35 | 3.33 | 3.16 | 3.37 | 2.6 | 2.51 | 1.27 | 4.04 | – | – |
| CTCGAAAGGTCGTGCTTAGGTGAGTATACCAAAC | 1 | 1.93 | 0.335 | 0.228 | 2.19 | 0.515 | 4.22 | 0.262 | 3.72 | 3.07 | 5.09 | 3.82 | 2.24 | 4.91 | 4.2 | 1.11 | 1.05 | – | – |
| ATCGAAAGGTCGTGAGGTGACTATACAGAAAGGC | 0.761 | 2.62 | 1.76 | 1.47 | 1.55 | 0.227 | 4.52 | 1.01 | 3.99 | 3.07 | 4.7 | 3.57 | 1.29 | 5.22 | 3.87 | 1.85 | 0.91 | – | – |
| ATATGTAGGTTAGCTGGCGTCATTCAGACTAGGC | 6.56 | 5.58 | 1.28 | 0.35 | 0.334 | -0.283 | 0.227 | 0.262 | 0.462 | -0.15 | 0.427 | 0.556 | -0.166 | 0.485 | -0.223 | -0.829 | -0.39 | – | – |
| CGTCTAAGGTCAAAGGTCAGTGAAGAGATGACGG | 4.71 | 5.84 | 0.729 | 0.828 | 5.87 | 2.61 | 8.98 | 4 | 6.07 | 5.44 | 8.98 | 8.65 | 4.46 | 10.7 | 5.01 | 4.1 | 3.65 | – | – |
| ATCGAAAGGGCGTGAGGTGAGTATACAGAAAGGC | -0.47 | 1.02 | 0.673 | 0.814 | 0.257 | 0.256 | 1.08 | 0.276 | 1.89 | 1.44 | 1.47 | 1.36 | -0.0845 | 1.17 | 2.12 | 1.08 | 0.15 | – | – |
| ATCGAAAGGTCGTCGAGGTGAGTATACACCGTTT | 0.528 | 2.3 | 0.899 | 0.213 | 1.6 | 1.15 | 3.81 | 0.174 | 3.89 | 3.07 | 4.59 | 4.35 | 1.72 | 5.2 | 3.83 | 0.955 | 2.41 | – | – |
| TCTTATAGATCAATAGAGGTTAAGAAAGTGCGCT | 1.88 | 0.653 | 0.623 | 0.528 | 1.11 | 0.488 | 1.99 | 0.901 | 1.03 | 1.22 | 1.04 | 0.633 | 0.906 | 1.75 | 2.49 | 0.125 | 0.336 | – | – |
| CGCCCAAGGTCAGCAGGTCAGTGAAAGCGACGTG | 2.94 | 3.56 | 0.803 | -0.776 | 3.74 | 0.324 | 5.15 | 1.97 | 5.18 | 4.99 | 6.47 | 6.63 | 2.48 | 5.3 | 3.63 | 2.02 | 1.38 | – | – |
| GCTCGGGGGACAAGGTCAGAGCTTTGTCCGTAGA | 2.28 | 3.25 | 1.23 | 1.71 | 1.58 | 0.127 | 3.59 | -0.41 | 3.92 | 3.12 | 4.71 | 4.55 | 1.43 | 3.63 | 3.48 | 1.91 | 1.47 | – | – |
| CGAACTAGGTCAAAGGACAGTGCAAGGCGACGTA | 7.81 | 8.11 | – | -0.34 | 0.639 | -0.108 | 2.14 | -0.256 | 4.02 | 3.1 | 3.95 | 4.42 | 1.15 | 3.24 | 2.57 | 0.81 | 0.767 | 1.31 | 1.68 |
